Measurements published in the supplement of paper PMC10681739.

Assays:
ETS1 [1] = target: T1, ETS1 (UniProt P14921); experiment: ETS1 binding intensity (PBM fluorescence), ETS1 alone (arbitrary fluorescence units); higher = stronger binding; settings: ETS1 concentration 1 nM; RUNX1 concentration 0 nM
T1 sequence: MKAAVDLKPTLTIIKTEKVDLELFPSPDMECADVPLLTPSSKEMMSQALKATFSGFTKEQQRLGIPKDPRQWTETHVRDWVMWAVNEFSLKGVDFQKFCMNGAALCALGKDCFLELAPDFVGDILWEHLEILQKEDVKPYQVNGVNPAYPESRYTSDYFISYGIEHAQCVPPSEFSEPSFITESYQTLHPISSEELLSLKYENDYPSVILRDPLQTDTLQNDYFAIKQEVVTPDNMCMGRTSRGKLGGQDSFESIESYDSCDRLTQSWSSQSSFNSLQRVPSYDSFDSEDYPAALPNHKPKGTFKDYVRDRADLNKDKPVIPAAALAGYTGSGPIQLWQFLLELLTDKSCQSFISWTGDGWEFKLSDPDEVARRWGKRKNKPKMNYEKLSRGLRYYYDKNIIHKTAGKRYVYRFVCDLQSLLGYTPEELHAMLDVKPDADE

ETS1 [2] = target: T1, ETS1; experiment: ETS1 binding intensity (PBM fluorescence) in presence of RUNX1, normalised to ETS1-only experiment (arbitrary fluorescence units); higher = stronger binding; settings: ETS1 concentration 1 nM; RUNX1 concentration 25 nM
RUNX1 = RUNX1 (UniProt Q01196); experiment: RUNX1 binding intensity (PBM fluorescence) in presence of ETS1, normalised to RUNX1-only experiment (arbitrary fluorescence units); higher = stronger binding; settings: RUNX1 concentration 2 nM; ETS1 concentration 25 nM
Chain of RUNX1 (Q01196 whole entry): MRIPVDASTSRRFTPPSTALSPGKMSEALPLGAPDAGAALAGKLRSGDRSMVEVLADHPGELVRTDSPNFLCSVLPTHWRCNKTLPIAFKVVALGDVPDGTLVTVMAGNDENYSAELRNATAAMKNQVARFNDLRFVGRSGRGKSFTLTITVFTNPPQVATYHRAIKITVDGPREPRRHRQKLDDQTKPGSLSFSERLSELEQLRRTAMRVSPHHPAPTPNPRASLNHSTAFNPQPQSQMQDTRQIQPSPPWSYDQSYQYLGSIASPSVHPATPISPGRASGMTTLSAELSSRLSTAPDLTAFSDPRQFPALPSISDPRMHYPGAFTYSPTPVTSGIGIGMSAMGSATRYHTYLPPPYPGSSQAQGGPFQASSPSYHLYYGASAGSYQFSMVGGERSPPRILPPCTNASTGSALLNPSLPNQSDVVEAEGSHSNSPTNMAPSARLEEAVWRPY
Protocol: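 Cooperative gcPBM on 36-bp genomic probes with neighbouring ETS1 and RUNX1 sites. Recombinant human RUNX1 (2 nM) was incubated alone or with ETS1 (25 nM) and detected with anti-RUNX1 antibody plus Alexa488 secondary. Values are medians over 4 replicate spots; the RUNX1+ETS1 data were normalised to the RUNX1-only data. The probes sit in constant array flanks that are not printed.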
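Throughout, for RUNX1 binding intensity (PBM fluorescence) in presence of ETS1, normalised to RUNX1-only experiment: Full-length recombinant human ETS1 or RUNX1 bound to double-stranded 36-bp genomic probes on microarrays, detected by protein-specific primary antibody and Alexa488 secondary, spot fluorescence as median of four replicate spots.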

| Sequence | ETS1 binding intensity (ETS1 [1]) | ETS1 binding intensity (ETS1 [2]) | RUNX1 binding intensity (RUNX1) |
| --- | --- | --- | --- |
| ACCCCAGGTACCGGAAGACCACAATTCCCAGGAGTC | 2220 | 3710 | 1880 |
| CTGAAGAGGAAATGTATTCCTCATGTTGTGGTTGGC | 742 | 1980 | 878 |
| TGCATGTGCAGCAGAGGAAACCACAAGTTATTCCCT | 557 | 1560 | 1600 |
| CTTACCTACAGTTCCGCTTGCTGTGGTTTCAGTTAC | 403 | 843 | 2060 |
| TGCTTAGCAGGAAGTTAGTCTGCCTGTGGTAGCTCC | 2770 | 3470 | 1020 |
| GCACCACCGGAAGTAGGGCTCAACCACCGCTCATTT | 10300 | 13400 | 1980 |
| CTGTCATCTTCCTGACAGCACGCCCACAAAGGACCA | 482 | 377 | 916 |
| ACCTTCTGTTCCCTTCCTCAGACCGCAGGCGAGATG | 367 | 835 | 2230 |
| GACAGGAAGCCCGCGGCAGCCTCCGTGGTTGCAGAT | 562 | 687 | 1090 |
| CTGAAAAACCGGAAGTGGGTGGTTTGAAACGTAAAT | 18000 | 20800 | 4130 |
| AAAAAGCCGGATGTGAAGGCTGTGGTTCTCAACCCG | 2880 | 6480 | 1310 |
| GACTCCATTTCCCGTCGGCTCGCGGTGGGAGCGCCG | 417 | 453 | 1900 |
| CTAGGCCACCGGAAGTCTCCGCAGTGGTTTTGCAAA | 14900 | 25800 | 1610 |
| TGAGAAAGCTATTTCCGCCCACAAAGAGGCAAGTCT | 1420 | 1370 | 1570 |
| GCGCCAGTCACCGTTTCCTGTGGTTTGCTGCCCGCC | 1790 | 3010 | 2810 |
| TCCCACATCCTGTGCTCGTGCAGTGGTTAGGCTCAA | 562 | 608 | 2490 |
| CAACACAGGATGTGCAGTATTATACCGCAAAGCACT | 1710 | 6950 | 2070 |
| GCGCCCGGAAGGAAGGCTGGGGTAGGTTGTGGTTTC | 476 | 2740 | 1140 |
| AGGCCCGGATACCCGCCCCCAAAACCGCGTCCACAA | 523 | 1050 | 1090 |
| TTTGAGCGGGCAGGATGTGGTGACAATGATACTGCA | 4280 | 8140 | 2370 |
| CGCCTCATTTCCTGTGCAACTGCGGTAAAAATAGGA | 1860 | 5000 | 4630 |
| GGACTGCGTTTCCGGACACTGCGGGTGCCGGTAGCC | 1290 | 1680 | 1450 |

| Sequence | ETS1 binding intensity (ETS1 [1]) | ETS1 binding intensity (ETS1 [2]) | RUNX1 binding intensity (RUNX1) |
| --- | --- | --- | --- |
| GCATCATCACTTCCTGTTGTGGGCAGTCGTTGCCTG | 3300 | 5100 | 2360 |
| CCTGCCTGAGGCAGGAAGCCGCAGCTGAGGGACGGC | 2980 | 5390 | 1280 |
| GGCAGCCGGCTTCCGGCTGTGGGTGGTGCGGGGGAC | 1370 | 1820 | 1540 |
| GCAGTGCAGGAAGTGCTTTGTGTGGTACAATCCCAA | 1920 | 2110 | 1030 |
| CGAACGCCGGACGTTCTGGGCACGTGACCGCCACCC | 643 | 1100 | 938 |
| GGGGCAGCTTCCGGCAGGAGAGCCCGCATTCACGGC | 731 | 751 | 2360 |
| CCTGTTTCCTGCCATCTGCCCTTCCTTTGTGGTCAA | 774 | 1260 | 6290 |
| GGGGCAGGAAGTGGAGGTTTGAAGTGGTTTAGAGTA | 1740 | 2310 | 1350 |
| CTGACAGTTACTTCCTGTCTTTGTGGGCGATTGTGA | 3170 | 4620 | 2390 |
| AGCCCGGCTTCCGGCGCGTGCCGCTGCGGCTGCAGG | 791 | 1030 | 1370 |
| GCCCACCCGCTTCCGGTTGTGGGCCCCGCCCGCCGA | 5540 | 7350 | 7040 |
| CCGGGAAGGCGGAAGCAGCAGAGACGCCGCAAGGCC | 1320 | 1560 | 980 |
| CTCTCTGGGCGGAAGGAACGCGGTCACCCTGAGAAA | 547 | 968 | 871 |
| TCTCTTCCTGTGATGGAAATACATTGAGGTTTGCGA | 523 | 743 | 1740 |
| TCCCGAGAGCCGGAAGCAGCCGCAGGCCCCGCCACA | 3950 | 4410 | 1330 |
| GGAGGCGGAAGTGGAGGTTGTTGTGGCTCCGAGGGC | 1940 | 1950 | 1100 |
| GATACAGTGCTCAGGAAACCACATGAAACCAGAGTA | 451 | 948 | 972 |
| CCAGAATGCAGGAAGTGCTGTGGTTTGACTTTGTTT | 3550 | 9350 | 1970 |
| TGAGCACTGAGCACTTCCTGTGGCTTCTGAAGCTCC | 1860 | 2040 | 1310 |
| ATAAACAGGAAGCTGAGTATGTGACCACAGACATTC | 1670 | 5200 | 1630 |
| GGCTTCCGCCGCCACCACTGCCCCTCAACCGCCACG | 518 | 601 | 2040 |
| CACCTGGCCCGGACGGCTGCGGTCTGGAGGGCTGTC | 386 | 792 | 2050 |
